# LASV entry inh: qHTS for Inhibitors of binding or entry into cells for Lassa Virus; Lassa virus pseudotype entry inhibition, cell reporter; Potency, µM (doses to about 37.9 µM), inactives show top-dose activity change, negative = inhibition, hits mostly inhibitors; hit rate 1.2% among 300,000; AID 540256, 2011; calls by dose curve; tested in HEK293 cells; further: potency means the concentration at half of the fitted maximal effect; on the % scale 0 is the no-effect control and ±100 the full control effect; nearly all actives have a fitted effect of over 50% in size
# Pf growth 48h: Primary qHTS for delayed death inhibitors of the malarial parasite plastid, 48 hour incubation. Potency, µM (series often up to 28.7 µM), inactives show at the top dose activity change, negative = inhibition, usual class: inhibitors. AID 504832, 2011. P. falciparum luciferase growth in erythrocytes, 48 h. hit rate 5.9% among 310,000; further: potency means the concentration at half of the fitted maximal effect; on the % scale 0 is the no-effect control and ±100 the full control effect
#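 Parasite viability was followed by luminescence of a genomically integrated firefly luciferase. Cultures held 0.1% parasitemia at 2% hematocrit (final), incubated under 5% CO2 at 37 C.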
# Shiga toxin inh: A qHTS for Small Molecule Inhibitors of Shiga Toxin; Vero cells, Shiga toxin protein synthesis inhibition reporter; inhibition, % at 38.7 µM; hit rate 9.2% among 290,000; AID 2315, 2010; in the data active means inhibition mostly above about 28%, no sharp cut-off; inactive means mostly below about 43%; further: 0% is about no effect
# Cycloheximide cs: Cycloheximide Counterscreen for Small Molecule Inhibitors of Shiga Toxin; cell reporter, cycloheximide protein synthesis inhibition counterscreen; max response, %; hit rate 12% among 300,000; AID 2314, 2010; in the data active means max response mostly above about 13%, no sharp cut-off; inactive means mostly below about 14%; further: read at 38.3 µM for the half of the compounds with a filed dose; 0% is about no effect
# Pf growth 96h: Primary qHTS for delayed death inhibitors of the malarial parasite plastid, 96 hour incubation; Potency, µM (highest dose often 28.7 µM), for the others: at the top dose activity change, negative = inhibition, usual class: inhibitors; P. falciparum luciferase reporter growth, 96 h; hit rate 6.9% among 320,000; further: potency means the concentration at half of the fitted maximal effect; on the % scale 0 is the no-effect control and ±100 the full control effect
#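 Compounds incubated with erythrocytes infected by luciferase-expressing P. falciparum (2% hematocrit, 0.05% parasitemia final) for 96 hours, 37 C in 5% CO2. Growth inhibition scored as decreased luciferase luminescence.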
# Marburg entry inh: qHTS for inhibitors of binding or entry into cells for Marburg Virus; hit rate 1.8% among 300,000; Marburg virus pseudotyped entry inhibition, cell reporter; Potency, µM (titrated, usually from 37.8 µM), for inactives: at the highest dose activity change, negative = inhibition, hits mostly inhibitors; calls by dose curve; tested in HEK293 cells; further: potency means the concentration at half of the fitted maximal effect; on the % scale 0 is the no-effect control and ±100 the full control effect
# Starred values were filed as active, the others as inactive; i = inactive; ? = inconclusive; nt = no result given; + = active, no number; ! = a repeat was not active; [ ] = remark or other dose. Sampled rows, rich in hits. Any-hit rate of the full collection: about 19%. Unless noted, the call rests on the fitted dose curve; in most records, active means well fitted inhibition curve with a large enough effect; inconclusive means small, poorly fitted or top-dose-only effect, or another doubt; inactive means no such curve, though single readings can be large or run the other way.
SMILES,LASV entry inh,Pf growth 48h,Shiga toxin inh,Cycloheximide cs,Pf growth 96h,Marburg entry inh
O=C(/C=C/c1ccccc1)N(Cc1cccc(Cl)c1)C1CCS(=O)(=O)C1 (configuration not stated),1%,6.6µM*,-13,-1,4.1µM*,0%[46.1 µM]
Cc1cc(C(=O)Nc2c(C)n(C)n(-c3ccccc3)c2=O)on1,nt,nt,-14,-7,4.7µM*,nt
Cc1cccc(C(C(=O)NC2CCCC2)N(C(=O)c2csnn2)C2CCCC2)c1 (configuration not stated),0%[46.1 µM],?,-11,5,?,?
CCn1nc([N+](=O)[O-])c(C(C#N)c2nc3ccccc3n2C)c(Cl)c1=O (configuration not stated),2%,-2%,-8,-3,-16%,-28%
O=C(CCN1C(=O)/C(=C/c2ccccc2Cl)SC1=S)Nc1cccnc1,nt,30%,17,11,18%,nt
CS(=O)(=O)n1nc(OC(=O)c2cc(Br)ccc2Cl)cc1N,nt,-8%,5,-3,-33%[5.75 µM],nt
Cc1nc2ccc(NC(=O)NCCCO)cc2s1,10%,47%,49*,16*,16%,8%
O=C(O)c1cc(-c2ccccc2)on1,1%,nt,5,-5,-13%,16%
C/C(=N\NC(=O)c1ccn(C)n1)c1ccco1,?,121%,85*,40*,?,-3%[46.1 µM]
O=C(CSc1nc2ccccc2c(=O)n1-c1ccccc1Cl)NC1CCS(=O)(=O)C1 (configuration not stated),nt,?,nt,nt,10µM*,nt
NC1=NC[C@H](Cc2ccc(O)cc2)N1CCc1cccc2ccccc12,nt,3.3µM*,-5,-6,1µM*,nt
CC(C)(C)C1CCC(=NNC(=S)NCc2ccccc2)CC1 (configuration not stated),?,?,-8,11,?,0%[46.1 µM]
Cc1ccc2c(C)c(C(=O)N3CCCC(C(N)=O)C3)oc2c1C (configuration not stated),nt,49%,72*,27*,?,nt
CC(=O)Nc1ccc(NC(=O)CSc2nccn2Cc2ccco2)cc1,6%,41%,60*,17*,41%,0%
c1ccc(Cn2nnc3c(NCc4ccc5c(c4)OCO5)nc(C4CC4)nc32)cc1,-17%,1%,-4,6,nt,4%[46.1 µM]
O=C(Cc1cccs1)Nc1nnc(-c2ccccc2)s1,nt,153%,93,19,48%,nt
Cc1occc1C(=O)Nc1cccc(C(=O)NCc2ccccc2)c1,?,?,-12,-2,6%,?
CC(Sc1ccc(S(=O)(=O)N2CCOCC2)cn1)c1ccccc1Cl (configuration not stated),8.9µM*,nt,nt,nt,nt,?
C=CCN1C(=O)/C(=C\C=C2\N(C)c3ccccc3C2(C)C)SC1=S,13%[46.1 µM],-5%,-11,-1,29%,-1%
CN1CCCCC1c1ccc(-c2cccnc2)nc1 (configuration not stated),nt,6%,-9,16*,2%,nt
NS(=O)(=O)c1cccc(NC(=O)c2cncc(Br)c2)c1,nt,25%,31,7,44%,nt
O=C(Cn1ncc2c3ccccc3n(Cc3cccc(Cl)c3)c2c1=O)Nc1ccc(F)cc1F,?,nt,nt,nt,nt,0%[46.1 µM]
Nc1ncnc(Nc2ccc(F)c(Cl)c2)n1,nt,24%,57*,19*,-1%,nt
Cc1cccc(Nc2nc(-c3ccccn3)cs2)n1,?,?,63*,37*,27%,?
CC(C)(CC(=O)O)CC(=O)N1CCN(c2nc3ccc(Cl)cc3s2)CC1,nt,12%,-5,-1,4%,nt
SMILES,LASV entry inh,Pf growth 48h,Shiga toxin inh,Cycloheximide cs,Pf growth 96h,Marburg entry inh
Cc1ccc(C(C(=O)NC2CCCC2)N(C(=O)Cc2cccs2)c2cccc(C)c2C)o1 (configuration not stated),6%,?,-5,-1,12µM*,-13%
CN1c2ccccc2C(C)(C)C12CC(c1cccc(S(=O)(=O)N3CCCC3)c1)=NO2 (configuration not stated),0.52µM*,10µM*,-1,-3,?,0.46µM*
NNC(=O)Cn1c(-c2ccccn2)nc2ccccc21,8%,11%,8,11,24%,-22%
O=C(c1ccc(S(=O)(=O)N2CCCCC2)cc1)N(c1ccccn1)C1CCCCC1,23%,48%,-4,-2,0%,-10%[46.1 µM]
CC1CCN(Cc2c(O)ccc3c(=O)c(-c4cccc(Cl)c4)c(C(F)(F)F)oc23)CC1,4%[46.1 µM],nt,nt,nt,nt,?
CCC(CC)CN1C(N(C)C)=NC[C@@H]1CC(C)C,nt,?,nt,nt,8.3µM*,nt
O=C(NNC(=O)c1cccc2ccccc12)c1ccc(Cl)cc1,-1%[46.1 µM],nt,nt,nt,nt,?
Cc1ccc(N=Nc2ccc(O)c3ncccc23)cc1,?,0.47µM*,-9,-6,?,?
S=C(NCCc1ccccc1)Nc1ccccn1,10%,50%,92*,39*,?,?
S=c1[nH]nc(C2CC2c2ccc(Cl)cc2)n1-c1ccc(Cl)cc1 (configuration not stated),16µM*,7%,-4,-1,-9%,-21%
O=C1NNC(=O)C1c1ccccc1,nt,-10%[0.00184 µM],37,6,11%,nt
O=C(O)c1ccc(CSc2nnc(-c3ccncc3)n2-c2ccc(Cl)cc2)cc1,nt,33%,-10,-3,31%,nt
CNCCCOc1ccc(C(C)(C)c2ccccc2)cc1,nt,nt,11,19,9.3µM*,0%
CCCCNC(=O)CCn1ccc2cc(S(=O)(=O)N3CCCC3)ccc21,nt,-5%,-4,-4,-17%,nt
COc1ccc(OC)c(NC(=O)c2cccc(S(=O)(=O)N(Cc3ccccc3)c3ccccc3OC)c2)c1,6%,15µM*,-6,2,7.4µM*,?
Cc1nc(N=Nc2cc(S(=O)(=O)O)c3cc([N+](=O)[O-])cc(S(=O)(=O)O)c3c2)c(COP(=O)(O)O)c(C=O)c1O,?,nt,nt,nt,nt,20µM*
O=C(Nc1ccc(N2CCN(C(=O)c3ccccc3)CC2)cc1)c1cc2ccccc2o1,14µM*,12µM*,-11,-5,nt,?
CCOc1cc(CNc2ccccc2SC)ccc1O,nt,-9%,-9,23,nt,-6%
COc1ccccc1NC(=O)Cn1c(O)c(N=NC(=O)c2ccccc2O)c2ccccc21,nt,7%,-9,3,27%,nt
O=c1c2c3c(sc2nc(NCCO)n1CCc1ccccc1)CCCCC3,?,?,-15,10,?,?
CC(NC(=O)c1cc(Br)cs1)C1CCCO1 (configuration not stated),9%,71%,4,-2,13µM*,5%
CC(=O)Nc1ccc(S(=O)(=O)Nc2nnc(C(C)(C)C)s2)cc1,9%,nt,-3,-1,nt,7%

# Compound activity: PubChem BioAssay, National Center for Advancing Translational Sciences (NCATS)
